Values joined by “and” are separate entries in the source; they are usually repeats but may differ in a detail not shown here. Identical values can stand only once. ± gives the standard deviation of the averaged measurements.

One test deals with DLD1. The experiment in a line: cell viability (CellTiter-Glo) relative to plate median (fraction of plate median); higher = more viable cells. The conditions noted are these: 10 µM; treatment time 24 h; reporter: 7TFP. In outline: (§1)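 Colorectal cancer cells expressing a stably transduced lentiviral TCF/Wnt firefly luciferase reporter were treated in 384-well plates with kinase inhibitor library compounds at a final 10 µM for 24 h. Firefly luciferase or CellTiterGlo luminescence was then read on parallel plates. Well signals were normalised to the plate median (webcellHTS2, additive, no log transformation) and averaged over two independent replicates.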
For orientation: Cellular ATP, detected with luciferase, serves as a proxy for viable cell number.
Turning to `C[C@@H](N)[C@H]1CC[C@H](C(=O)Nc2ccncc2)CC1`, the cell viability was determined as 1.03 ± 0.05. Still for that read-out and setting: for `Cc1csc(-c2nnc(Nc3ccc(Oc4ncccc4-c4ccnc(N)n4)cc3)c3ccccc23)c1` the value was 0.943 ± 0.042; for `CC(C)c1cnn2c(NCc3ccccc3)cc(NCCCCCCN)nc12`, 1 ± 0.067; for `CNC(=O)c1cc(Oc2ccc(NC(=O)Nc3ccc(Cl)c(C(F)(F)F)c3)cc2)ccn1` [Sorafenib (Nexavar)], 1.11 ± 0.028.

For `Cc1cc2c(F)c(Oc3ncnn4cc(OC[C@@H](C)OC(=O)[C@H](C)N)c(C)c34)ccc2[nH]1`, the cell viability was 1.06 ± 0.042. Still for that read-out and setting: next, `COc1cc(CCc2cc(NC(=O)c3ccc(N4CC(C)NC(C)C4)cc3)n[nH]2)cc(OC)c1` (stereo unspecified): 0.967 ± 0.1; `CCCCOc1c(C(=O)c2c(F)cc(C)cc2F)c[nH]c2nncc1-2`: 1.075 ± 0.0071.

`CC(C)(C)c1cc(NC(=O)Nc2ccc(-c3cn4c(n3)sc3cc(OCCN5CCOCC5)ccc34)cc2)no1` [Quizartinib (AC220)] gave a cell viability of 0.994 ± 0.19. The same measure, in the same setting: next, `C[C@H](NC(=O)/C(C#N)=C/c1cccc(Br)n1)c1ccccc1`: 0.579 ± 0.082.

Still in this test, the particulars now being: 10 µM; treatment time 24 h; reporter: TCF4/Wnt.
In turn, `C[C@@H](N)[C@H]1CC[C@H](C(=O)Nc2ccncc2)CC1` displayed a cell viability of 1.03 ± 0.05. Same read-out and setting: for `Cc1csc(-c2nnc(Nc3ccc(Oc4ncccc4-c4ccnc(N)n4)cc3)c3ccccc23)c1` the value was 1.03 ± 0.035; for `CC(C)c1cnn2c(NCc3ccccc3)cc(NCCCCCCN)nc12`, 0.969 ± 0.073; for `CNC(=O)c1cc(Oc2ccc(NC(=O)Nc3ccc(Cl)c(C(F)(F)F)c3)cc2)ccn1` [Sorafenib (Nexavar)], 1.04 ± 0.098. The same measure, in the same setting: for `Cc1cc2c(F)c(Oc3ncnn4cc(OC[C@@H](C)OC(=O)[C@H](C)N)c(C)c34)ccc2[nH]1` the value was 0.938 ± 0.052; for `COc1cc(CCc2cc(NC(=O)c3ccc(N4CC(C)NC(C)C4)cc3)n[nH]2)cc(OC)c1` (stereo unspecified), 0.951 ± 0.04. Same read-out and setting: next, `CCCCOc1c(C(=O)c2c(F)cc(C)cc2F)c[nH]c2nncc1-2`: 1.02. Compound `CC(C)(C)c1cc(NC(=O)Nc2ccc(-c3cn4c(n3)sc3cc(OCCN5CCOCC5)ccc34)cc2)no1` [Quizartinib (AC220)] gave a cell viability of 0.989 ± 0.086.

With `C[C@H](NC(=O)/C(C#N)=C/c1cccc(Br)n1)c1ccccc1`, the cell viability is 0.529 ± 0.0085.

The subject of a further test is HCT116. The description is as above. Conditions: 10 µM; treatment time 24 h; reporter: TCF4/Wnt. The procedure, abridged: as §1
The compound `C[C@@H](N)[C@H]1CC[C@H](C(=O)Nc2ccncc2)CC1` displayed a cell viability of 1.09 ± 0.021.

In turn, `Cc1csc(-c2nnc(Nc3ccc(Oc4ncccc4-c4ccnc(N)n4)cc3)c3ccccc23)c1` had a cell viability of 1.16 ± 0.071.

`CC(C)c1cnn2c(NCc3ccccc3)cc(NCCCCCCN)nc12` came in with a cell viability of 1 ± 0.055. Same read-out and setting: next, `CNC(=O)c1cc(Oc2ccc(NC(=O)Nc3ccc(Cl)c(C(F)(F)F)c3)cc2)ccn1` [Sorafenib (Nexavar)]: 1.135 ± 0.0071; `Cc1cc2c(F)c(Oc3ncnn4cc(OC[C@@H](C)OC(=O)[C@H](C)N)c(C)c34)ccc2[nH]1`: 0.981 ± 0.041. The same measure, in the same setting: next, `COc1cc(CCc2cc(NC(=O)c3ccc(N4CC(C)NC(C)C4)cc3)n[nH]2)cc(OC)c1` (stereo unspecified): 1.04 ± 0.058; `CCCCOc1c(C(=O)c2c(F)cc(C)cc2F)c[nH]c2nncc1-2`: 1.13 ± 0.085. The same measure, in the same setting: next, `CC(C)(C)c1cc(NC(=O)Nc2ccc(-c3cn4c(n3)sc3cc(OCCN5CCOCC5)ccc34)cc2)no1` [Quizartinib (AC220)]: 1.15 ± 0.11; `C[C@H](NC(=O)/C(C#N)=C/c1cccc(Br)n1)c1ccccc1`: 0.183 ± 0.0028.

A further test deals with SW480. The description is as above. Conditions: 10 µM; treatment time 24 h; reporter: 7TFP. In outline:
as §1
Compound `C[C@@H](N)[C@H]1CC[C@H](C(=O)Nc2ccncc2)CC1` yielded a cell viability of 1.045 ± 0.0071. Consider `Cc1csc(-c2nnc(Nc3ccc(Oc4ncccc4-c4ccnc(N)n4)cc3)c3ccccc23)c1`, for which the cell viability was determined as 1.03 ± 0.059.

Regarding `CC(C)c1cnn2c(NCc3ccccc3)cc(NCCCCCCN)nc12`, the cell viability was determined as 0.921 ± 0.041. As to `CNC(=O)c1cc(Oc2ccc(NC(=O)Nc3ccc(Cl)c(C(F)(F)F)c3)cc2)ccn1` [Sorafenib (Nexavar)], the cell viability was 1.04 ± 0.021. Same read-out and setting: for `Cc1cc2c(F)c(Oc3ncnn4cc(OC[C@@H](C)OC(=O)[C@H](C)N)c(C)c34)ccc2[nH]1` the value was 1.23 ± 0.071; for `COc1cc(CCc2cc(NC(=O)c3ccc(N4CC(C)NC(C)C4)cc3)n[nH]2)cc(OC)c1` (stereo unspecified), 1.07 ± 0.05.

`CCCCOc1c(C(=O)c2c(F)cc(C)cc2F)c[nH]c2nncc1-2` gave a cell viability of 0.862 ± 0.067.

Compound `CC(C)(C)c1cc(NC(=O)Nc2ccc(-c3cn4c(n3)sc3cc(OCCN5CCOCC5)ccc34)cc2)no1` [Quizartinib (AC220)] gave a cell viability of 1.095 ± 0.0071. Same read-out and setting: next, `C[C@H](NC(=O)/C(C#N)=C/c1cccc(Br)n1)c1ccccc1`: 0.899 ± 0.0057.

For another test, the system named is DLD1. The experiment in a line: cell viability (CellTiter-Glo) relative to plate median (fraction of plate median); higher = more viable cells. The conditions noted are these: 5 µM; treatment time 24 h; reporter: 7TFP. The procedure, abridged:
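Per-well firefly luciferase or CellTiterGlo luminescence, normalised to the plate median, is what is reported. It was measured in colorectal cancer cells with stable lentiviral TCF/Wnt firefly luciferase reporters after a 24 h treatment with library compounds at a final 5 µM. The mean of two independent replicates is given.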
Consider `NCCc1ccc(O)c(O)c1`, for which the cell viability is 0.922 and 1. The same measure, in the same setting: next, `CC(C)[C@@H](C)/C=C/[C@@H](C)[C@H]1CC[C@H]2C3=CC=C4C[C@@H](O)CC[C@]4(C)[C@H]3CC[C@]12C`: 1.05 ± 0.05; `CC[N+](CC)(CC)CCOc1cccc(OCC[N+](CC)(CC)CC)c1OCC[N+](CC)(CC)CC`: 0.9365 ± 0.0021; `C/C=C(/C(=C/C)c1ccc(O)cc1)c1ccc(O)cc1`: 0.987 ± 0.018.

As for `CCCOc1ccc2[nH]c(NC(=O)OC)nc2c1`, the cell viability came out at 0.979 ± 0.011. On the same count and under the same terms, for `COc1cc(OC)c2c(c1Cl)O[C@@]1(C(=O)CC(=O)C[C@H]1C)C2=O` the value was 1.02 ± 0.014; for `CC1=CC2C(C(C)C)CCC(C)(O)C2CC1` (stereo unspecified), 0.97 ± 0.036; for `CC(CCC(=O)O)[C@H]1CCC2C3C[C@H](O)[C@@H]4C[C@H](O)CC[C@]4(C)C3CC[C@@]21C` (stereo partly drawn) [alpha-HYDROXYDEOXYCHOLIC ACID], 1.04 ± 0.13. Regarding `CC(=O)[C@H]1CC[C@H]2[C@@H]3C[C@H](C)C4=CC(=O)CC[C@]4(C)[C@H]3[C@@H](O)C[C@]12C`, the cell viability turned out to be 0.979 ± 0.12. Still for that read-out and setting: for `O=C1NC(Cc2ccc(O)cc2)C(=O)N2CCCC12` (stereo unspecified) [Cyclo(tyrosylprolyl)] the value was 0.935 ± 0.0085.

`O=c1ccn([C@@H]2O[C@H](COP(=O)(O)OP(=O)(O)OP(=O)(O)O)[C@@H](O)[C@H]2O)c(=O)[nH]1` displayed a cell viability of 0.986 ± 0.091. The same measure, in the same setting: next, `COc1cc(NS(=O)(=O)c2ccc(N)cc2)nc(OC)n1`: 0.9765 ± 0.0092; `CC(C)(Oc1ccc(C2CC2(Cl)Cl)cc1)C(=O)O` (stereo unspecified): 1.06 ± 0.05. Still for that read-out and setting: for `CC(=O)c1oc2c(C)c3oc(=O)cc(C)c3cc2c1C` [2-Acetyl-3,5,9-trimethylfuro[3,2-g]-chromen-7-one (VFT-04)] the value was 1.02 ± 0.11.

Compound `C=CCCCCCCCCC(=O)[O-].C=CCCCCCCCCC(=O)[O-].[Zn+2]` showed a cell viability of 0.996 ± 0.049. Still for that read-out and setting: next, `O=C(CCCCCCCCCCCCC1CCCC1)Nc1ccc(S(=O)(=O)c2ccc(NC(=O)CCCCCCCCCCCCC3CCCC3)cc2)cc1`: 1.02 ± 0.062; `CCCC(=O)O[C@]1(C(=O)CO)CC[C@H]2[C@@H]3CCC4=CC(=O)CC[C@]4(C)[C@H]3[C@@H](O)C[C@@]21C`: 0.965 ± 0.03; `NCCCCC(=O)O`: 0.9365 ± 0.0021. For `CC(C)NNC(=O)c1ccncc1`, the cell viability is 1.02 ± 0.029. The same measure, in the same setting: for `c1ccc(CC2=NCCN2)cc1` the value was 0.994 ± 0.066; for `CC1(C)S[C@@H]2[C@H](NC(=O)[C@H](N)c3ccccc3)C(=O)N2[C@H]1C(=O)O`, 0.963 ± 0.0099; for `CC(=O)OCC1=C(C(=O)O)N2C(=O)[C@@H](NC(=O)CSc3ccncc3)[C@H]2SC1`, 1.05.

The compound `COc1cc2c(cc1OC)[C@@H]1Cc3ccc(OC)c(OC)c3CN1CC2` showed a cell viability of 0.97 ± 0.085. Still for that read-out and setting: for `Cc1cc(-c2ncc(CC(=O)Nc3ccc(-c4cnccn4)cn3)cc2C)ccn1` the value was 0.974 ± 0.052; for `O=C(O[C@@H]1Cc2c(O)cc(O)cc2O[C@@H]1c1cc(O)c(=O)c2c(O)c(O)cc([C@H]3Oc4cc(O)cc(O)c4C[C@H]3OC(=O)c3cc(O)c(O)c(O)c3)c2c1)c1cc(O)c(O)c(O)c1`, 0.996 ± 0.035; for `Nc1ccn([C@@H]2O[C@H](CO)[C@@H](O)[C@@H]2O)c(=O)n1`, 0.987 ± 0.018. The same measure, in the same setting: next, `C=CC1=C(C)c2cc3[nH]c(cc4nc(cc5[nH]c(cc1n2)c(C)c5CCC(=O)O)C(CCC(=O)O)=C4C)c(C)c3C=C`: 1 ± 0.028; `C=C[C@@]1(C)CC(=O)[C@@]2(O)[C@](C)(O1)[C@@H](O)[C@@H](O)C1C(C)(C)CC[C@H](O)[C@@]12C` (stereo partly specified): 0.9975 ± 0.0035. As to `COCCOC(=O)C1=C(C)NC(C)=C(C(=O)OC(C)C)C1c1cccc([N+](=O)[O-])c1` (stereo unspecified), the cell viability was found to be 0.9 ± 0.1. The same measure, in the same setting: for `CN[C@H](CC(=O)O)C(=O)O` the value was 0.99 ± 0.028.

Values taken from the supplement of paper PMC6522484.
